Measured values from the supplement of paper PMC9254222.
Whole data set: some 1,100 compounds, median “Wnt reporter firefly/Renilla luciferase ratio relative to plate median” near 1.1, cut for the highest 2% near 1.6. The sample as a whole holds a higher share of the highest values than the screen did.

Tested on: HEK293T (UBE3A T485A transfected, BAR Wnt reporter)
Assay: Wnt reporter firefly/Renilla luciferase ratio relative to plate median (fold (linear ratio)); higher = more Wnt/beta-catenin reporter activation
Conditions: 24 h
How it was run: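 Wnt activity (firefly/Renilla ratio) and cell health (raw Renilla) were read with Dual-Glo luciferase and median-centred plate by plate. HEK293T cells, at 4500 cells/well in white 384-well plates with DMEM plus 10% FBS at 37°C and 5% CO2, carried a transfected BAR firefly luciferase Wnt reporter, TK-Renilla and an expression plasmid. The chemicals were applied by robot at 0.01–100 uM for 24 h, beginning four hours after transfection, and results were averaged across four biological replicates.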

Compound	Wnt reporter firefly/Renilla luciferase ratio (concentration: 0.1 uM)	Wnt reporter firefly/Renilla luciferase ratio (concentration: 1 uM)	Wnt reporter firefly/Renilla luciferase ratio (concentration: 10 uM)	Wnt reporter firefly/Renilla luciferase ratio (concentration: 100 uM)	Wnt reporter firefly/Renilla luciferase ratio (concentration: 0.01 uM)
CC(C)(C)c1ccccc1 [tert-Butylbenzene]	1.01	0.913	0.895	1.16	
CS(=O)(=O)O.Cc1nccn1-c1ccc(Sc2cccc(C3(C(N)=O)CCOCC3)c2)cc1	1.01	0.73	0.387	0.282	
Cc1cc(F)ccc1-c1cc(N2CC[C@@H](O)[C@H]2CO)ncc1N(C)C(=O)C(C)(C)c1cc(C(F)(F)F)cc(C(F)(F)F)c1	1.27	1.05	1.16	0.311	
CCOC(N)=O [Urethane]	1.05	0.955	1.11	1.3	
CC1(C)C(=O)NC(=O)N1CO [1-(Hydroxymethyl)-5,5-dimethylhydantoin]	1.14	0.992	1.12	1.59	
CC(C)C(=O)OCC(C)(C)C(OC(=O)C(C)C)C(C)C (stereo not drawn) [2,2,4-Trimethyl-1,3-pentanediol diisobutyrate]	0.92	0.885	1.15	1.64	
CC(C(C)N1CC(=O)NC(=O)C1)N1CC(=O)NC(=O)C1 (stereo not drawn)	1.88	1.23	1.33	1.53	1.31
CC[C@H](c1ccc(O)cc1)[C@@H](CC)c1ccc(O)cc1 [meso-Hexestrol]	0.858	1.05	0.711	0.0535	
Cc1[nH]nc2c1N=C(c1ccccc1Cl)c1cc([N+](=O)[O-])ccc1N2	1.21	1.72	104	89.3	
COc1ccc2sc(C(=O)Nc3nnn[n-]3)c(OC(C)C)c2c1.[Na+]	1.08	1.08	1.35		
NC(=O)N/N=C/c1ccc([N+](=O)[O-])o1 [Nitrofurazone]	1.22	1.02	0.506	0.32	
O=C(OC[C@H]1O[C@@H](OC(=O)c2cc(O)c(O)c(OC(=O)c3cc(O)c(O)c(O)c3)c2)[C@H](OC(=O)c2cc(O)c(O)c(OC(=O)c3cc(O)c(O)c(O)c3)c2)[C@@H](OC(=O)c2cc(O)c(O)c(OC(=O)c3cc(O)c(O)c(O)c3)c2)[C@@H]1OC(=O)c1cc(O)c(O)c(OC(=O)c2cc(O)c(O)c(O)c2)c1)c1cc(O)c(O)c(OC(=O)c2cc(O)c(O)c(O)c2)c1 [Tannic acid]	0.923	1.19	1.38		
CCNc1ccccc1 [N-Ethylaniline]	0.799	1.03	0.96	1.2	
CCOC(=O)C(C)Oc1ccc(Oc2nc3ccc(Cl)cc3o2)cc1 (stereo not drawn) [Fenoxaprop-ethyl]	1.37	0.888	0.884	0.813	1.14
CCc1ccc(CCOc2ccc(CC3SC(=O)NC3=O)cc2)nc1.Cl (stereo not drawn) [Pioglitazone hydrochloride]	0.94	0.896	0.903	1.1	
C#C[C@]1(O)CC[C@H]2[C@@H]3CCC4=CC(=O)CC[C@@H]4[C@H]3CC[C@@]21CC [Norgestrel]	0.82	1.09	1.07	1.36	
O=C(NO)C1(NS(=O)(=O)c2ccc(Oc3ccc(F)cc3)cc2)CCOCC1	1.18	0.992	0.736	0.244	
CCCCCCCCOC(=O)c1cc(O)c(O)c(O)c1 [Octyl gallate]	1.25	1.3	0.702	0.614	
Cc1ccc(C(C)C)c(O)c1 [Thymol]	0.988	1.09	1.29	1.08	

Compound	Wnt reporter firefly/Renilla luciferase ratio (concentration: 0.1 uM)	Wnt reporter firefly/Renilla luciferase ratio (concentration: 1 uM)	Wnt reporter firefly/Renilla luciferase ratio (concentration: 10 uM)	Wnt reporter firefly/Renilla luciferase ratio (concentration: 100 uM)	Wnt reporter firefly/Renilla luciferase ratio (concentration: 0.01 uM)
CCCCCCC(=O)OCC [Ethyl heptanoate]	1.14	1.05	1.47	1.14	
c1ccc2cc3c(ccc4ccccc43)cc2c1 [Benz(a)anthracene]	1	0.949	1.29	0.737	
CCC(C)N(C)C(=O)c1cc2ccccc2c(-c2ccccc2Cl)n1 (stereo not drawn)	0.925	1.31	1.03	0.292	
O=C(N[C@@H](c1ccccc1)[C@@H]1CCCCN1)c1cccc(C(F)(F)F)c1Cl	0.912	1.24	0.921		
CCCC(=O)O [Butanoic acid]	1.31	1	1.12	1.62	
Cc1cccc(C)c1O [2,6-Dimethylphenol]	1.32	0.992	1.45	1.16	
CCNc1cccc(C)c1 [N-Ethyl-3-methylaniline]	0.98	1.05	1.05	1.54	
CCCCOC(=O)CCCCCCCCC(=O)OCCCC [Dibutyl decanedioate]	0.951	0.896	0.802	2.33	
CN1C(=O)N(c2ccccc2Br)Cc2cnc(Nc3ccc4c(c3)OCC(CO)O4)nc21 (stereo not drawn)	0.694	0.73	1.19		
O=C(O)/C=C/C(=O)O.O=C1c2ccccc2C(=O)N1CCc1noc(-c2ccc(CN3CCCCCC3)s2)n1	1.17	1.07	0.907	0.252	
CCN(Cc1cccc(S(=O)(=O)[O-])c1)c1ccc(C(=C2C=CC(=[N+](CC)Cc3cccc(S(=O)(=O)[O-])c3)C=C2)c2ccccc2S(=O)(=O)[O-])cc1.[Na+].[Na+]	0.943	1.04	0.706	0.433	
Nc1ccc(C(=O)O)cc1 [4-Aminobenzoic acid]	1.22	1.07	0.948	1.2	
CC(C)(C)c1cc(O)c(C(C)(C)C)cc1O [2,5-Di-tert-butylbenzene-1,4-diol]	1.14	0.988	1.13		
Nc1ncn([C@@H]2O[C@H](CO)[C@@H](O)[C@H]2O)c(=O)n1 [5-azacytidine]	1.52	1.36	0.213	2.42	1.01
CCCN(CCC)c1c([N+](=O)[O-])cc(C(F)(F)F)c(N)c1[N+](=O)[O-] [Prodiamine]	1.47	1.2	1.2	1.29	1.16
CCCC(CCC)C(=O)O [Valproic acid]	0.995	1.01	1.14	1.69	1.2
CCCCOC(=O)[C@@H](C)Oc1ccc(Oc2ccc(C(F)(F)F)cn2)cc1 [Fluazifop-P-butyl]	0.832	1.04	1.09	1.67	0.757
Nc1ccc2c(c1)C(=O)c1ccccc1C2=O [2-Aminoanthraquinone]	1.06	1.2	1.28	1.58	
Cl.Clc1cc(Cl)c2c(c1)N=C1CCCCCN1C2	0.996	1.26	1.13	0.303	

Compound	Wnt reporter firefly/Renilla luciferase ratio (concentration: 0.1 uM)	Wnt reporter firefly/Renilla luciferase ratio (concentration: 1 uM)	Wnt reporter firefly/Renilla luciferase ratio (concentration: 10 uM)	Wnt reporter firefly/Renilla luciferase ratio (concentration: 100 uM)	Wnt reporter firefly/Renilla luciferase ratio (concentration: 0.01 uM)
CO[C@H]1/C=C/O[C@@]2(C)Oc3c(C)c(O)c4c(O)c(c(/C=N/N5CCN(C)CC5)c(O)c4c3C2=O)NC(=O)/C(C)=C\C=C\[C@H](C)[C@H](O)[C@@H](C)[C@@H](O)[C@@H](C)[C@H](OC(C)=O)[C@@H]1C [Rifampicin]	1.29	1.07	1.27	0.362	
CC(=O)[C@@]1(O)CC[C@H]2[C@@H]3CCC4=CC(=O)CC[C@]4(C)[C@H]3CC[C@@]21C [17alpha-Hydroxyprogesterone]	1.06	1.02	1.03	0.475	
CC(=O)c1ccc2c(c1)[C@H](NC(=O)c1ccc(F)cc1)[C@@H](O)C(C)(C)O2 [Carabersat]	1.27	1.07	1.04	1.43	
Oc1ccc(C(c2ccc(O)cc2)C(Cl)(Cl)Cl)cc1 [2,2-Bis(4-hydroxyphenyl)-1,1,1-trichloroethane]	1.3	0.957	0.541		1.02
O=C(O)c1ccccc1C(=O)OCc1ccccc1 [Monobenzyl phthalate]	1.1	0.986	1.31	1.16	
CC(=O)c1ccccc1 [Acetophenone]	1.48	1.03	1.27	1.46	
OCC(CO)(CO)CO [Pentaerythritol]	1.18	1.51	1.13	1.27	
CCCCC(CC)C(=O)O (stereo not drawn) [2-Ethylhexanoic acid]	0.925	1	1.4	1.2	
CCCCOC(=O)c1ccccc1 [Butyl benzoate]	1.4	0.911	1.09	1.11	
Cc1cc2c(cc1C(F)(F)F)N(C(=O)Nc1ccc(Oc3cccnc3C)nc1)CC2.Cl	1.03	1.4	0.768	0.554	
Cc1oc2c(NC(=O)c3c(Cl)cccc3Cl)cccc2c1C(C)(C)O	1.01	1.14	0.7		
CC(C)=CCCC(C)=CC=O [3,7-Dimethyl-2,6-octadienal]	1.11	1.26	1.03	1.09	
CCCCCC(=O)O [Hexanoic acid]	1.02	0.926	1.05	1.27	
CNC(=O)[C@H]1O[C@@H](n2cnc3c(NCc4cc(Cl)ccc4OCc4cc(C)no4)ncnc32)[C@H](O)[C@@H]1N	0.941	1.17	1.13	1.06	
CS(=O)(=O)O.Cc1cc(CCN2CCN(c3nsc4ccccc34)CC2)cc2c1NC(=O)CC2(C)C	0.776	0.735	0.407		
CCCCCOC(C)=O [Pentyl acetate]	1.22	0.968	1.4	1.61	
CN1CCC(c2c(O)cc(O)c3c(=O)cc(-c4ccccc4Cl)oc23)C(O)C1 (stereo not drawn) [Flavopiridol]	2				1.17
Nc1nc2nc[nH]c2c(=S)[nH]1 [6-Thioguanine]	1.31	1.03			
Cc1cn([C@H]2C[C@H](N=[N+]=[N-])[C@@H](CO)O2)c(=O)[nH]c1=O [3'-Azido-3'-deoxythymidine]	1.15	1.04	1.15	1.07	
